Screens deposited in PubChem BioAssay by National Center for Advancing Translational Sciences (NCATS).
Sampled rows, rich in hits. Any-hit rate of the full collection: about 2.4%.
D2 ag-1: activates the human D2 dopamine receptor | P14416 | HEK293 T-REx D2 cells, calcium flux agonist mode | activation, % at 2 µM | 340,000 compounds, 0.53% hits;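 active = activation over 3 SD above normal in the single-dose calcium agonist read, cut at about 30% in these data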
Target sequence (P14416 whole entry, looked up): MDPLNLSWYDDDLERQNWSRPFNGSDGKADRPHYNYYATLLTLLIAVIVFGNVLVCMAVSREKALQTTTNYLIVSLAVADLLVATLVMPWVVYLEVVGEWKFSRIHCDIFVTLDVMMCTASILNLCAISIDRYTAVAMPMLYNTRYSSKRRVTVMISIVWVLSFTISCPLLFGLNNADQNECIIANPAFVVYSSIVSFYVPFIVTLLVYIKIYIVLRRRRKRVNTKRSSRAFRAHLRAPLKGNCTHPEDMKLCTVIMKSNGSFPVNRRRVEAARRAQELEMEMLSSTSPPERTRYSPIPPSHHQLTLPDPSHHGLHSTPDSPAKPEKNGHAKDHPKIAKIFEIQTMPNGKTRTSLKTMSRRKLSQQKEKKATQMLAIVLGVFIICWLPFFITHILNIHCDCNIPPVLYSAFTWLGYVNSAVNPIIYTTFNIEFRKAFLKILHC
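Tetracycline-induced HEK293 Trex cells with D2 receptor force-coupled to calcium signaling, plated overnight at 30 C and loaded with no-wash calcium dye. Calcium flux read kinetically for 180 s after compound addition; responses flag agonists.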
D2 antagonist: antagonists of human D2 dopamine receptor; P14416; HEK293 TREx D2 cells, calcium flux, dopamine EC80; inhibition, % at 10 µM; 340,000 compounds, 2% hits; AID 485344; in the data active = inhibition above about 30%; inactive = below that, where a call was filed
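Dopamine at EC80 is the agonist stimulus; test compounds precede it by 180 s. Calcium flux read kinetically in a force-coupled, inducible HEK293 T-REx D2 cell line.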
D2 PAM-1: D2 dopamine receptor (human) potentiation. P14416. potentiation, % at 10 µM. HEK293 T-REx D2, calcium flux, EC20 dopamine potentiation. 340,000 compounds, 0.34% hits;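 active = potentiation over 3 SD above the plate norm, cut at about 30% in these data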
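Calcium flux readout, no-wash dye, 1 read/s. Inducible HEK293 Trex D2 line, overnight 30 C. Compound alone 180 s (agonist flags), then EC20 dopamine, another 180 s to score potentiation.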
D2 PAM-2: positive allosteric modulators of human D2 dopamine receptor. AID 624464. DiscoveRx D2 beta-arrestin cells, luminescence, 90 min; 100% = 57 uM dopamine signal. 360,000 compounds, 0.23% hits. P14416. potentiation, % (test concentration not listed); in the data active = potentiation above about 50%; inconclusive = mostly about 30% to 49%
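D2 cells co-treated with compound plus 50 nM dopamine (EC20) for 90 min at 37 deg C to detect potentiation. Beta-arrestin recruitment was read as enzyme-fragment luminescence after 1 h at ambient temperature. Full response was set by 57 uM dopamine.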
D2 ag-2: activates the human D2 dopamine receptor; AID 624465; P14416; activation, % (concentration not given with the values); DiscoveRx PathHunter D2 beta-arrestin, luminescence, 90 min; 100% = 57 uM dopamine signal; 360,000 compounds, 0.084% hits; in the data active = activation above about 40%; inconclusive = between about 15% and that limit
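Agonist mode: compounds alone added to overnight-plated D2 PathHunter cells for 90 min at 37 C, with 57 uM final dopamine (EC100) defining full response. Beta-arrestin recruitment detected by chemiluminescent reagent, read after 1 h at ambient temperature.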
Large screens that a line does not name were inactive; ! = not confirmed by another sample.

O=C(O)c1ccc(NC(=S)Nc2ccccc2)cc1	none
O=C(CSc1ncc(-c2ccccc2)n1C1CCCC1)N1CCc2ccccc21	D2 antagonist 31
C/C(=N\NC(=O)CN(c1ccccc1)S(C)(=O)=O)c1ccccc1O	D2 antagonist 43.9
CC(=O)Nc1ccc(S(=O)(=O)Nc2ccc(F)c([N+](=O)[O-])c2)cc1	D2 antagonist 43.0
COC(=O)CNC(=O)CSc1nc2c(sc(=S)n2-c2ccccc2)c(=O)[nH]1	D2 antagonist 44
COc1ccc(C(=O)N2CCN(C3CCC(c4ccccc4)CC3)CC2)cc1OC (configuration not stated)	none
CC(=O)SCC[N+](C)(C)C	D2 antagonist 36
OCC1(CCc2ccccc2)CCCN(C/C=C/c2ccccc2)C1 (configuration not stated)	D2 antagonist 45
COc1ccc(C(=O)C[n+]2cccc(C)c2C)cc1[N+](=O)[O-]	D2 antagonist 59
CCCCCCN1C=CC(=C/C=C(\C#N)C(=O)OCC)C=C1	D2 ag-1 43.1
COc1ccc(C(=O)c2nccc3cc(OC)c(OC)cc23)cc1OC	D2 PAM-2 94.5, D2 ag-2 inconclusive
COc1ccc(NC(=O)c2cc(S(=O)(=O)N3CCCC3)cn2C)cc1Cl	D2 antagonist 38
Cn1c(SCC(=O)N2CCOCC2)nnc1-c1ccco1	none
COc1ccc(Cl)cc1NC(=O)NCCc1c(C)nn(C)c1C	none (no result: D2 antagonist, D2 PAM-2, D2 ag-2)
O=C(NCCCNC(=O)c1c(F)cccc1F)c1c(F)cccc1F	none
CCCCCCc1c(C)c2c(cc(C)c3c(C)coc32)oc1=O	none (no result: D2 antagonist, D2 PAM-2, D2 ag-2)
O=C(c1cccc([N+](=O)[O-])c1)N1CCN(C/C=C/c2ccccc2)CC1	none
Cc1ccc(NC(=O)COC(=O)c2ccc(CN3CCCC3=O)cc2)c(Cl)c1	D2 antagonist 35
CCOC(=O)c1cccc(NC(=O)COc2ccc([N+](=O)[O-])cc2)c1	none (no result: D2 ag-1, D2 antagonist, D2 PAM-1)
COc1ccc(Cn2ccc3nc(C)c(C(=O)N4CCN(c5ccccc5OC)CC4)cc3c2=O)cc1	none (no result: D2 ag-1, D2 antagonist, D2 PAM-2, D2 ag-2)
CC1=C(C(=O)OCc2ccc3c(c2)OCO3)C(c2ccccc2)NC(=O)N1 (configuration not stated)	D2 antagonist 44.5, D2 PAM-2 52.8, D2 ag-2 inconclusive
Cc1ccc(N2C(N)=C(C#N)C3(C(=O)N(C)c4ccccc43)C3=C2CC(C)(C)CC3=O)cc1Cl (configuration not stated)	none
O=C(NC1CCCCC1)c1cc(-c2ccccc2Cl)on1	none
COc1ccc(CCN(C)C(=O)C2CCN(Cc3ccc(C)cc3)CC2)cc1OC	D2 antagonist 47.1
Cc1cc(C)nc(NN2C(=O)/C(=C/c3ccc(O)cc3)SC2=S)n1	D2 antagonist 44.7
Cc1ccc(C(=O)Nc2cccc3[nH]c(C(F)(F)F)nc23)cc1	D2 antagonist 34
CCOc1ccc(NC(=O)Cn2cc(C(=O)c3ccc(CC)cc3)c(=O)c3ccc(C)nc32)cc1	none (no result: D2 antagonist, D2 PAM-2, D2 ag-2)
COCCn1c(SCC(=O)N2CCCC2)nc2c([nH]c3ccccc32)c1=O	none
CCN(Cc1ccccc1)Cc1c(O)ccc2oc(C)c(C(=O)Nc3ccccc3C)c12	none (no result: D2 antagonist, D2 PAM-2, D2 ag-2)
O=S(=O)(NCC1CCCO1)c1ccc(S(=O)(=O)N(Cc2ccccn2)C2CC2)cc1 (configuration not stated)	D2 antagonist 74.1
OC(CNCc1ccccc1)COCc1ccc(Cl)cc1 (configuration not stated)	none
O=C(Cn1c(=O)n(-c2ccccc2)c(=O)c2sc3ccccc3c21)NC1CCCC1	none (no result: D2 antagonist, D2 PAM-2, D2 ag-2)
CCCC(=O)Nc1ccc(Oc2ccc(NC(=O)CCC)cc2)cc1	D2 PAM-1 35
Cc1ccnc(NC(=O)c2cccc(S(=O)(=O)N3CCN(c4ccc(F)cc4)CC3)c2)c1	none
COC(=O)CC(NC(=O)c1ccco1)c1cccc2ccccc12 (configuration not stated)	none
Cc1ccccc1C(=O)NCCNC(=O)c1ccccn1	none
COc1ccccc1NC(=O)CN(C)S(=O)(=O)c1ccc2c(c1)c(=O)n(C)c(=O)n2C	none (no result: D2 antagonist, D2 PAM-2, D2 ag-2)
COc1cc(CC(=O)N(CC(C)C)C2CCS(=O)(=O)C2)cc(OC)c1OC (configuration not stated)	none (no result: D2 ag-1, D2 antagonist, D2 PAM-1)
FC(F)(F)c1nnc2ccc(NCc3ccccc3)nn12	D2 antagonist 80
O=C(Nc1ccc2c(c1)CCCN2C(=O)c1cccs1)c1ccccc1Cl	none (no result: D2 antagonist, D2 PAM-2, D2 ag-2)
COc1ccc(NC(=O)CCCc2nc3ccccc3c(=O)[nH]2)cc1Cl	none (no result: D2 ag-1, D2 antagonist, D2 PAM-1)
COc1ccc(CCN2C(=O)c3[nH]nc(-c4ccccc4O)c3C2c2cccc(Cl)c2)cc1 (configuration not stated)	D2 PAM-2 91
Cc1cc(F)ccc1Oc1cc(NN2CCCCC2)c([N+](=O)[O-])cc1[N+](=O)[O-]	D2 antagonist 30.4
CC1=C(/C=C/C(C)=C/C=C/C(C)=C/C(=O)Nc2ccc(O)cc2)C(C)(C)CCC1	D2 PAM-2 56.1!
COc1cccc(N2CCN(S(=O)(=O)c3ccc(-c4cc(C(F)(F)F)on4)s3)CC2)c1	none (no result: D2 antagonist, D2 PAM-2, D2 ag-2)
CC1CCC(NC(=O)CCCn2sc3ccccc3c2=O)CC1 (configuration not stated)	D2 antagonist 39
COC(=O)c1[nH]c2ccc(Cl)cc2c1NC(=O)Oc1ccccc1	D2 PAM-2 68
COC(=O)C1=C(C)NC(C)=C(C(=O)OC)C1C(=O)OCC(=O)NC1CCCCC1C (configuration not stated)	none (no result: D2 ag-1, D2 antagonist, D2 PAM-1)
COc1ccc(-c2nc3cc(C(C)C)ccc3o2)cc1NC(=O)c1ccccc1[N+](=O)[O-]	none (no result: D2 antagonist, D2 PAM-2, D2 ag-2)
CC(C)(C)NC(=O)[C@@H]1CN(Cc2cccnc2)CCN1C[C@@H](O)C[C@@H](Cc1ccccc1)C(=O)N[C@H]1c2ccccc2C[C@H]1O	none (no result: D2 ag-1, D2 antagonist, D2 PAM-1)
CC1(C)CC(=O)c2sc(NC(=O)C(C)(C)C)nc2C1	none
CC(Sc1nnc(-c2cc3ccccc3o2)n1-c1ccccc1)C(=O)O (configuration not stated)	D2 antagonist 45.0
Cc1nn(-c2ccccc2)c(Cl)c1/C=N/N1CCN(c2ccccn2)CC1	none
Nc1c(C(=O)c2ccccc2)sc2nsc(SCCN3CCCC3)c12	D2 ag-1 37
CCN(CC)S(=O)(=O)c1cc(NC(=O)C(C)OC(=O)c2[nH]c(C)c(C(C)=O)c2C)ccc1C (configuration not stated)	none
COc1ccc(OC)c(CNc2nc3ccccc3n2CCN2CCCCC2)c1	D2 antagonist 33.5
O=C(NCCN1CCN(c2ccccc2)CC1)c1cccn2c(=O)c3ccccc3nc12	none
O=C(Nc1ccc2nc3n(c(=O)c2c1)CCCCC3)C(=O)N1CCN(c2ccc(F)cc2)CC1	D2 antagonist 34
CC(NC(=O)c1ccc(Cl)cc1)c1nnc(SCc2ccc([N+](=O)[O-])cc2)n1C (configuration not stated)	D2 antagonist 32
COc1ccccc1C(=O)O/N=C(/c1ccncc1)c1ccc([N+](=O)[O-])cc1	D2 PAM-2 100, D2 ag-2 inconclusive
